# PubChem BioAssay (NCI)
# About 79,000 compounds went through this panel and 15% of them were active in at least one assay; those are over-represented in the sample as a whole. Activity calls are given as the source filed them. Cut-off read from the data, not from the text of the source: active = growth inhibition above about 70%; inactive = the rest.
# Test: NCI Yeast Anticancer Drug Screen. Data for the rad52 strain (AID 147);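 note: 0% = growth of vehicle-treated control cultures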
# Conditions: S. cerevisiae rad52 mutant growth inhibition; at 1.2 µM; hits give high values
# How it was run: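 Read-out: growth inhibition versus vehicle-treated controls. Cells were a DNA repair-deficient yeast strain treated with compounds.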
row,Structure (SMILES),growth inhibition
1,CCN(CC)CC[n+]1ccc2c(C)c3[nH]c4ccc(O)cc4c3c(C)c2c1,13% (inactive)
2,O=[n+]1c2ccc(Cl)cc2n([O-])c2ccc(Cl)cc21,5% (inactive)
3,CCOP(=O)(OCC)C(Cc1ccccc1)N=C(c1ccccc1)c1ccccc1 (stereo not drawn),-21% (inactive)
4,CC[C@@]1(O)C(=O)OCc2c1cc1n(c2=O)Cc2cc3c(N)cccc3nc2-1,54% (inactive)
5,COC1C=COC2(C)Oc3c(C)c(O)c4c(c3C2=O)/C(=N/C2CCC(O)OC2C)C=C(NC(=O)/C(C)=C\C(=O)C2CC2C(O)C(C)C(O)C(C)C(OC(C)=O)C1C)C4=O (stereo not drawn),0% (inactive)
6,COc1cc2c(c(OC)c1OC)-c1c(cc3c(c1OC)OCO3)CC(C)C(C)(O)C2OC(=O)c1ccccc1 (stereo not drawn),-26% (inactive)
7,O=c1ssc2ncccc12,3% (inactive)
8,O=C1C2C(C(=O)N1c1ccc(OCc3ccccc3)cc1)C1c3ccccc3C2C2CCCCN21 (stereo not drawn),-3% (inactive)
9,COc1ccc(-c2cn(-c3ccc(I)cc3)c3ncnc(N)c23)cc1,-2% (inactive)
10,CCOC(=O)C(NC(=O)c1ccccc1)(N1CCN(c2cc3c(cc2F)c(=O)c(C(=O)O)cn3C2CC2)CC1)C(F)(F)F (stereo not drawn),-1% (inactive)
11,C/C(=N\O)C1CC2C=C(C#N)C1N(Cc1ccccc1)C2 (stereo not drawn),-5% (inactive)
12,CC/C(=C(\c1ccccc1)c1ccc(OCCN(C)C)cc1)c1ccccc1,15% (inactive)
13,COc1ccccc1N=NC(C(=O)c1ccccc1)C(=O)c1ccccc1,3% (inactive)
14,CC(O)C(O)C(O)C(/C=N\Nc1ccccc1)=N/Nc1ccccc1 (stereo not drawn),5% (inactive)
15,COc1ccc(/C=C2\SC(=S)N(/C=C/c3nc4ccccc4[nH]c3=O)C2=O)cc1OC,7% (inactive)
16,N#CN=Nc1cc(Cl)c(N=NC#N)cc1Cl,-27% (inactive)
17,Cc1ccc(S(=O)(=O)Oc2cc(Cl)c(Cl)cc2Cl)cc1,-1% (inactive)
18,c1ccc2c(c1)Oc1cccc3cccc-2c13,5% (inactive)
19,O=C(c1ccc(Cl)cc1Cl)C(Cl)Cl,4% (inactive)
20,CC(C)C1=CCC2C(=C1)CCC1C(C)(C(=O)O)CCCC21C (stereo not drawn) (tested in a mixture with another compound),0% (inactive)

row,Structure (SMILES),growth inhibition
1,COc1cc(/C=C2\CCc3ccccc3C2=O)cc(OC)c1OC,3% (inactive)
2,CC(=O)[O][Bi]([c]1ccccc1)[c]1ccccc1,31% (inactive)
3,S=C(N/N=C/c1ccccn1)Nc1ccc(Cl)cc1,-5% (inactive)
4,COc1cc(CC2CC(c3ccc4c(c3)OCO4)OC2=O)cc(OC)c1OC (stereo not drawn),-1% (inactive)
5,CNC1C(OC2C(OC3C(O)C(O)C(N=C(N)N)C(O)C3N=C(N)N)OC(C)C2(O)CO)OC(CO)C(O)C1O (stereo not drawn),-3% (inactive)
6,NNC(=O)CCc1ccc2ccc3ccccc3c2c1,-1% (inactive)
7,Oc1ccc2ccccc2c1C(c1ccc(Cl)cc1)c1c(O)ccc2ccccc12,-39% (inactive)
8,CCCCN(CCCC)CCSc1ccc(Cl)cc1,-6% (inactive)
9,CCC(C)COC(=O)c1ccc(N=Cc2ccc(C=Nc3ccc(C(=O)OCC(C)CC)cc3)cc2)cc1 (stereo not drawn),-2% (inactive)
10,CC1(C)C(=O)OC(n2cc(F)c(=O)[nH]c2=O)C1=O (stereo not drawn),-32% (inactive)
11,O=[N+]([O-])CC(SCc1ccccc1)c1ccc2c(c1)OCO2 (stereo not drawn),39% (inactive)
12,COc1cc2c(cc1[N+](=O)[O-])C(=O)C(Br)(Br)CCC2,39% (inactive)
13,OCC1OC(OCC(O)C(O)C(O)C(/C=N/Nc2ccccc2)=N/Nc2ccccc2)C(O)C(O)C1O (stereo not drawn),2% (inactive)
14,COc1ccc(N=C2C(=O)Nc3ccc(Br)cc32)cc1,14% (inactive)
15,Cn1c(=O)c2ccccc2c2ccccc21,-2% (inactive)
16,CC[n+]1ccc2c(C)c3[nH]c4ccc(O)cc4c3c(C)c2c1,5% (inactive)
17,CC(=O)ON1C(=O)c2cccc3cccc(c23)C1=O,13% (inactive)
18,COc1ccc2ccc3ccccc3c2c1C=O,-5% (inactive)
19,OC1CCCc2c1cc1ccc3cccc4ccc2c1c34 (stereo not drawn),-7% (inactive)

# Same assay, conditions: S. cerevisiae rad52 mutant growth inhibition; at 3.7 µM; hits give high values
row,Structure (SMILES),growth inhibition
1,CCN(CC)CC[n+]1ccc2c(C)c3[nH]c4ccc(O)cc4c3c(C)c2c1,41% (inactive)
2,O=[n+]1c2ccc(Cl)cc2n([O-])c2ccc(Cl)cc21,12% (inactive)
3,CCOP(=O)(OCC)C(Cc1ccccc1)N=C(c1ccccc1)c1ccccc1 (stereo not drawn),-16% (inactive)
4,CC[C@@]1(O)C(=O)OCc2c1cc1n(c2=O)Cc2cc3c(N)cccc3nc2-1,79% (active)
5,COC1C=COC2(C)Oc3c(C)c(O)c4c(c3C2=O)/C(=N/C2CCC(O)OC2C)C=C(NC(=O)/C(C)=C\C(=O)C2CC2C(O)C(C)C(O)C(C)C(OC(C)=O)C1C)C4=O (stereo not drawn),-2% (inactive)
6,COc1cc2c(c(OC)c1OC)-c1c(cc3c(c1OC)OCO3)CC(C)C(C)(O)C2OC(=O)c1ccccc1 (stereo not drawn),-15% (inactive)
7,O=c1ssc2ncccc12,15% (inactive)
8,O=C1C2C(C(=O)N1c1ccc(OCc3ccccc3)cc1)C1c3ccccc3C2C2CCCCN21 (stereo not drawn),1% (inactive)
9,COc1ccc(-c2cn(-c3ccc(I)cc3)c3ncnc(N)c23)cc1,-5% (inactive)
10,CCOC(=O)C(NC(=O)c1ccccc1)(N1CCN(c2cc3c(cc2F)c(=O)c(C(=O)O)cn3C2CC2)CC1)C(F)(F)F (stereo not drawn),2% (inactive)
11,C/C(=N\O)C1CC2C=C(C#N)C1N(Cc1ccccc1)C2 (stereo not drawn),-3% (inactive)
12,CC/C(=C(\c1ccccc1)c1ccc(OCCN(C)C)cc1)c1ccccc1,11% (inactive)
13,COc1ccccc1N=NC(C(=O)c1ccccc1)C(=O)c1ccccc1,22% (inactive)
14,CC(O)C(O)C(O)C(/C=N\Nc1ccccc1)=N/Nc1ccccc1 (stereo not drawn),10% (inactive)
15,COc1ccc(/C=C2\SC(=S)N(/C=C/c3nc4ccccc4[nH]c3=O)C2=O)cc1OC,10% (inactive)
16,N#CN=Nc1cc(Cl)c(N=NC#N)cc1Cl,-19% (inactive)
17,Cc1ccc(S(=O)(=O)Oc2cc(Cl)c(Cl)cc2Cl)cc1,4% (inactive)
18,c1ccc2c(c1)Oc1cccc3cccc-2c13,3% (inactive)
19,O=C(c1ccc(Cl)cc1Cl)C(Cl)Cl,0% (inactive)
20,CC(C)C1=CCC2C(=C1)CCC1C(C)(C(=O)O)CCCC21C (stereo not drawn) (tested in a mixture with another compound),9% (inactive)

row,Structure (SMILES),growth inhibition
1,COc1cc(/C=C2\CCc3ccccc3C2=O)cc(OC)c1OC,-3% (inactive)
2,CC(=O)[O][Bi]([c]1ccccc1)[c]1ccccc1,41% (inactive)
3,S=C(N/N=C/c1ccccn1)Nc1ccc(Cl)cc1,-5% (inactive)
4,COc1cc(CC2CC(c3ccc4c(c3)OCO4)OC2=O)cc(OC)c1OC (stereo not drawn),-1% (inactive)
5,CNC1C(OC2C(OC3C(O)C(O)C(N=C(N)N)C(O)C3N=C(N)N)OC(C)C2(O)CO)OC(CO)C(O)C1O (stereo not drawn),1% (inactive)
6,NNC(=O)CCc1ccc2ccc3ccccc3c2c1,-3% (inactive)
7,Oc1ccc2ccccc2c1C(c1ccc(Cl)cc1)c1c(O)ccc2ccccc12,-23% (inactive)
8,CCCCN(CCCC)CCSc1ccc(Cl)cc1,-13% (inactive)
9,CCC(C)COC(=O)c1ccc(N=Cc2ccc(C=Nc3ccc(C(=O)OCC(C)CC)cc3)cc2)cc1 (stereo not drawn),-3% (inactive)
10,CC1(C)C(=O)OC(n2cc(F)c(=O)[nH]c2=O)C1=O (stereo not drawn),-22% (inactive)
11,O=[N+]([O-])CC(SCc1ccccc1)c1ccc2c(c1)OCO2 (stereo not drawn),34% (inactive)
12,COc1cc2c(cc1[N+](=O)[O-])C(=O)C(Br)(Br)CCC2,63% (inactive)
13,OCC1OC(OCC(O)C(O)C(O)C(/C=N/Nc2ccccc2)=N/Nc2ccccc2)C(O)C(O)C1O (stereo not drawn),9% (inactive)
14,COc1ccc(N=C2C(=O)Nc3ccc(Br)cc32)cc1,15% (inactive)
15,Cn1c(=O)c2ccccc2c2ccccc21,9% (inactive)
16,CC[n+]1ccc2c(C)c3[nH]c4ccc(O)cc4c3c(C)c2c1,48% (inactive)
17,CC(=O)ON1C(=O)c2cccc3cccc(c23)C1=O,38% (inactive)
18,COc1ccc2ccc3ccccc3c2c1C=O,-5% (inactive)
19,OC1CCCc2c1cc1ccc3cccc4ccc2c1c34 (stereo not drawn),-2% (inactive)
